The text below walks through data of PubChem BioAssay AID504850 (National Center for Advancing Translational Sciences (NCATS), 2011).

The whole screen tested about 2,300 compounds, of which about 1,200 (52%) were called active. Inconclusive results (about 34%) are left out. Calls come from the whole dose curve; as a rule, active = well fitted inhibition curve with a large enough effect; inconclusive = small, poorly fitted or top-dose-only effect, or effect the other way; inactive = no such curve, though single readings can be large or run the other way. The set was probably picked from earlier hits. The list shows a part of the results.
% is set by controls: 0 for no effect and ±100 for the full control effect; potency is the fitted concentration of half-maximal effect.

The assay can be described thus: Confirmation screen for delayed death inhibitors of the malarial parasite plastid, 48 hour incubation. Note: nearly all actives have a fitted effect of over 65% in size. The following applies: P. falciparum-infected erythrocytes, luciferase growth; series mostly up to 28.7 µM; activity change, negative = inhibition: at the top concentration. The procedure, abridged:
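Erythrocytes infected with luciferase-expressing P. falciparum (2% hematocrit, 0.1% parasitemia) incubated with compounds 48 hours at 37 C, 5% CO2, in RPMI/Albumax. Growth inhibition scored as reduced luminescence after detection reagent.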
Turning to `O=C(CCl)Nc1ccc2c(c1)OCO2`, the Potency is 2.24 µM (active).
As for `Cc1ccc(S(=O)(=O)N2CCN(C(=O)c3ccc(Br)o3)CC2)c(C)c1`, the Potency was 10 µM (active).
For the molecule `CCOc1ccc2c(c1)OC(c1ccccc1)(C(F)(F)F)NC2=O` (centres undefined), the Potency is 2 µM (active).
`O=C(/C=C/c1ccccc1)Nc1sc2c(c1C(=O)O)CCC2`: the “activity change, negative = inhibition” value is -6.98% (inactive).
For the molecule `Cn1cc([N+](=O)[O-])c(C(=O)Nc2ccc(C3CCCCC3)cc2)n1`, the “activity change, negative = inhibition” value was -26.5% (inactive).
Take `CCOc1ccc(NC(=O)C[n+]2ccc(N(C)C)cc2)cc1`: the Potency was 2.51 µM (active).
Still for that read-out and setting: the figure for `O=C(CCl)Nc1ccc(Sc2ccc(NC(=O)CCl)cc2)cc1` is 2.51 µM (active); for `COC(=O)[C@]1(CC(C)C)N[C@H](c2ccc(-c3ccc(F)cc3)c(OC)c2)[C@@H]2C(=O)N(C)C(=O)[C@@H]21` it is 6.31 µM (active).
In the case of `COc1ccccc1OCC(=O)Nc1cc(Cl)ccc1Oc1ccccc1`, the “activity change, negative = inhibition” value was -11.9% (inactive).
In the case of `COc1ccc2c(c1)c(CC(=O)Nc1nnc(C3CC3)s1)c(C)n2C(=O)c1ccc(Cl)cc1`, the Potency was 14.1 µM (active).
Still for that read-out and setting: the result for `COc1ccc(NC(=O)N2CCCc3cc(C)ccc32)c(OC)c1` reads 14.1 µM (active); that for `Cc1ccc(C)c(N2CCN(S(=O)(=O)c3ccc4c(c3)NC(=O)CS4)CC2)c1`, 11.2 µM (active); that for `COc1ccccc1N1CCN(C2CCCN(Cc3ccc(Cl)cc3)C2)CC1` (centres undefined), 6.31 µM (active).
In the case of `O=Nc1c(-c2c(O)[nH]c3cc(Br)ccc23)[nH]c2ccccc12`, the Potency is 7.08 µM (active).
For the molecule `Cc1c(CCO)sc[n+]1CC(=O)OCCC12CC3CC(CC(C3)C1)C2`, the Potency is 8.91 µM (active).
For `CCN(CC)c1ccc(/C=C/c2cccc[n+]2C)c(OC)c1`, the Potency is 1.12 µM (active).
Regarding `O=C(Nc1ccc(Cl)cc1)c1ccc(CN2CCc3ccccc3C2)cc1`, the Potency was 14.1 µM (active).
For the molecule `CCN1CCN(c2ccc(NC(=O)c3ccc([N+](=O)[O-])o3)cc2Cl)CC1`, the Potency is 7.94 µM (active).
The same measure, in the same setting: the figure for `OC(c1cc(C(F)(F)F)nc2c(Cl)cc(Cl)cc12)C1CCCCN1` (centres undefined) is 0.0282 µM (active); for `CCn1c(/C=C/N(C(C)=O)c2ccccc2)[n+](CC)c2ccc(Cl)cc21` it is 2.82 µM (active).
Consider `O=C(c1ccc(S(=O)(=O)Cc2cc(F)ccc2F)c([N+](=O)[O-])c1)N1CCCC1`, for which the Potency is 12.6 µM (active).
Turning to `CN1C[C@@H]2C[C@H]1CN2c1cc2c(cc1F)c(=O)c(C(=O)O)cn2C1CC1`, the Potency was 3.55 µM (active).
Still for that read-out and setting: the figure for `Cc1cc(C)cc(-n2c3nc4ccccc4nc3c3c(=O)n(Cc4ccco4)cnc32)c1` is 12.6 µM (active); for `COc1cc(C(=O)/C=C/c2cccnc2)ccc1O` it is 12.6 µM (active).
Regarding `O=S(=O)(Nc1ccc(O)c(Sc2nc3ccccc3s2)c1)c1cccc2ccccc12`, the Potency was 15.8 µM (active).
For the molecule `COc1ccc(Cn2c(-c3ccccc3)nc3c(c(=O)c4ccccc4n3C)c2=O)cc1`, the Potency is 11.2 µM (active).
As for `COc1ccc2[nH]c3c(c2c1)CCN1C(=O)N([C@@H](C)C(=O)NCCc2ccc(F)cc2)C(=O)[C@]31C`, the Potency was 12.6 µM (active).
Still for that read-out and setting: the figure for `CCCOc1cc(NCc2ccccc2)c2ncn(C(C)C)c2c1` is 5.01 µM (active); for `COC(=O)[C@@H]1C[C@]2(OC(=O)c3ccccc3)C=CC(=O)C[C@@H]2N1C(=O)OCc1ccccc1` it is 14.1 µM (active).
For the molecule `CC(=O)N1CCCN(C(=O)c2cc(COc3c(F)cccc3F)on2)CC1`, the “activity change, negative = inhibition” value was -13.9% (inactive).
Turning to `O=C(/C=C/c1cccnc1)/C=C/c1cccnc1`, the Potency is 4.47 µM (active).
As for `CC1CCN(C(=O)Cn2cc(C(=O)c3ccco3)c3ccccc32)CC1`, the Potency is 14.1 µM (active).
As to `O=c1oc2ccccc2c(O)c1CN1CCCCC1`, the “activity change, negative = inhibition” value was 18.3% (inactive).
`CCc1nc(Nc2ccncc2)c2oc3ccccc3c2n1`: the Potency is 10 µM (active).
The same measure, in the same setting: the figure for `CC(C)(C)c1nc(SCC(=O)Nc2ccc(N3CCOCC3)cc2)c2ccccc2n1` is 11.2 µM (active); for `O=C(NC1CC1)C1=C[C@@H](C2CCCCC2)C[C@@H](OCc2ccc(CO)cc2)O1` it is 12.6 µM (active).
Turning to `O=C(CCl)Nc1c2c(nn1-c1ccccc1)CSC2`, the Potency is 2.51 µM (active).
For the molecule `Cn1c(/C=C/c2ccc(Cl)cc2)c([N+](=O)[O-])c(=O)n(C)c1=O`, the Potency is 7.94 µM (active).
`CSC1=NC(C)(C)C=C(/C=C/c2ccc(Cl)cc2)N1`: the Potency was 10 µM (active).
Take `Cc1ccc(/C=N/NC(=O)CSc2nc3ccccc3c(=O)n2-c2ccccc2C)s1`: the Potency is 11.2 µM (active).
For `CCOc1ccccc1N(CC(=O)Nc1ccc(S(=O)(=O)N2CCCC2)cc1)S(C)(=O)=O`, the Potency was 12.6 µM (active).
Consider `COc1ccc(-c2cc(C)no2)cc1S(=O)(=O)Nc1cccc(CN2CCCC2)c1`, for which the Potency is 14.1 µM (active).
As for `CCOC(=O)C(CC)(CC)C(=O)/C=C/c1ccc(Br)cc1`, the Potency was 10 µM (active).
The same measure, in the same setting: the result for `CN(Cc1cccc(Cl)c1Cl)C(=O)c1ccc(NC(=O)CC#N)cc1` reads 3.98 µM (active).
In the case of `Cc1cccc(N2CCN(S(=O)(=O)c3ccc4c(c3)NC(=O)CO4)CC2)c1C`, the Potency is 15.8 µM (active).
Take `COc1cccc2cc(C(=O)NCc3ccc(Cl)cc3)c(=N)oc12`: the “activity change, negative = inhibition” value is -13.6% (inactive).
`Cc1nnsc1C(=O)Nc1ccccc1`: the “activity change, negative = inhibition” value is 14.9% (inactive).
On to `COc1ccc(NC(=O)c2c(-c3c(Cl)cccc3Cl)noc2C)c(OC)c1`, for which the Potency was 3.16 µM (active).
Consider `Cc1ccc(-n2c(Cl)c(Cl)nc(Cl)c2=O)cc1`, for which the Potency was 12.6 µM (active).
In the case of `Cc1ccc(OCC(=O)NNc2c3ccccc3nc3ccccc23)cc1`, the Potency was 10 µM (active).
In the case of `Cc1ccc(S(=O)(=O)Nc2cccc3cccnc23)c([N+](=O)[O-])c1`, the Potency is 5.01 µM (active).
As for `Cc1ccc[n+](CC(=O)Nc2ccc(C)c(C)c2)c1`, the Potency is 14.1 µM (active).
As for `O=C(c1ccc2c(c1)N(Cc1cccc(Cl)c1)C(=O)c1ccccc1S2(=O)=O)N1CCN(c2ccccn2)CC1`, the Potency was 3.98 µM (active).
Take `Cc1ccc(NC(=O)CSc2cccc3cccnc23)c(C)c1`: the “activity change, negative = inhibition” value was -34.4% (inactive).
`CSc1ccccc1OCc1cc(C(=O)N2C[C@H]3CC[C@H]2C3)no1`: the “activity change, negative = inhibition” value is -29.5% (inactive).
With `O=C(Nc1ccc(O)cc1)C1CC=CCC1` (centres undefined), the Potency was 7.94 µM (active).
With `CCC1=C/C(=C/c2sc3ccccc3[n+]2CC)CC(C)(C)C1`, the Potency was 5.62 µM (active).
As to `Cc1ccc(-c2nc(-c3cccnc3)sc2CC(=O)Nc2ccc(C)c(Cl)c2)cc1`, the Potency is 4.47 µM (active).
Turning to `CCOC(=O)c1cnc2c(C)c(Cl)ccc2c1NCCCN1CCOCC1`, the Potency is 14.1 µM (active).
Consider `CCOc1ccccc1CN1CCN(Cc2ccc3cccc(OC)c3n2)CC1CCO` (centres undefined), for which the Potency is 14.1 µM (active).
The same measure, in the same setting: the figure for `C/C(N)=C(/C#N)C(=O)COC(=O)c1cc(C)n(-c2ccc(F)cc2)c1C` is 10 µM (active).
On to `CN(C)c1ccc(CN(C(=O)c2ccccc2Br)C2CCS(=O)(=O)C2)cc1` (centres undefined), for which the Potency is 14.1 µM (active).
With `CCCCOc1ccc(N2C(N)=NC(N)=NC23CCCCC3)cc1`, the Potency is 2 µM (active).
As for `CCOc1ccc(NC(=O)CC2C(=O)N(c3ccccc3)C(=O)N2CCOC)cc1` (centres undefined), the “activity change, negative = inhibition” value is -1.36% (inactive).
For the molecule `COc1ccc(C(=O)NCCc2c[nH]c3ccccc23)cc1[N+](=O)[O-]`, the “activity change, negative = inhibition” value is -4.64% (inactive).
Regarding `Cc1ncc(CO)c(/C=N/NC(=S)Nc2ccc(F)cc2)c1O`, the Potency was 12.6 µM (active).
For the molecule `CCCCSc1nnc(-c2cc3c(C(F)(F)F)nn(C)c3s2)n1C`, the Potency was 12.6 µM (active).
`Fc1cccc(CNc2ncnc3ccc(-c4ccc5c(c4)OCO5)cc23)c1`: the Potency is 10 µM (active).
In the case of `Cc1ccc(S(=O)(=O)N2CCCCC2C)cc1[N+](=O)[O-]` (centres undefined), the “activity change, negative = inhibition” value is -20.8% (inactive).
On to `Cc1ccccc1-c1nc(CS(=O)CC(=O)NC(C)CCc2ccccc2)c(C)o1` (centres undefined), for which the “activity change, negative = inhibition” value is -15.9% (inactive).
In the case of `Cc1nc2scc(C)n2c(=O)c1S(=O)(=O)NCc1ccccc1Cl`, the “activity change, negative = inhibition” value is -15.8% (inactive).
Consider `Cc1c(OC(C)C(=O)NCc2cccnc2)ccc2c3c(c(=O)oc12)CCCC3` (centres undefined), for which the Potency is 1.58 µM (active).
For the molecule `O=C(N/N=C/c1cccn1-c1ccc([N+](=O)[O-])cc1)c1cccnc1`, the Potency is 10 µM (active).
`CCOC(=O)C(C(=O)OCC)C(Nc1cccc(Br)c1)c1ccccc1` (centres undefined): the Potency was 14.1 µM (active).
Consider `O=c1c(Cl)c(Cl)cnn1Cc1nnc(-c2ccc(Cl)cc2)o1`, for which the Potency was 14.1 µM (active).
On the same count and under the same terms, the result for `CC(C)Oc1ccccc1-c1cc(C(=O)N/N=C/c2cccnc2)c2ccccc2n1` reads 11.2 µM (active).
For `C/C=C(\C)CN1CCc2cc(OC)c(OC)cc2C1`, the “activity change, negative = inhibition” value is -12.9% (inactive).
Turning to `COC(=O)c1cc(=O)n(Cc2cccs2)c(=Nc2ccccc2)s1`, the “activity change, negative = inhibition” value is -6.3% (inactive).
Regarding `CC1CCCCC1NC(=O)/C(C#N)=C/C=C/c1ccccc1[N+](=O)[O-]` (centres undefined), the Potency was 5.01 µM (active).
Take `O=C(Nc1ccc(S(=O)(=O)N2CCOCC2)cc1)c1ccc([N+](=O)[O-])o1`: the Potency is 3.16 µM (active).
Still for that read-out and setting: the figure for `COc1ccc(-c2nnc3ccc(SCC(=O)Nc4nc5ccc(C)cc5s4)nn23)cc1OC` is 1.26 µM (active).
In the case of `Cc1onc(-c2ccccc2Cl)c1C(=O)N1CCC(Cc2ccccc2)CC1`, the Potency is 15.8 µM (active).
Regarding `OC(c1cc(-c2ccc(Cl)cc2)nc2ccccc12)C1CCCCN1` (centres undefined), the Potency is 0.282 µM (active).
Same read-out and setting: the result for `CCCN1CCN(C(=O)C2CCN(S(=O)(=O)c3ccc4c(c3)NC(=O)C(C)S4)CC2)CC1` (centres undefined) reads 12.6 µM (active); that for `O=C1c2cc([N+](=O)[O-])cc3cc([N+](=O)[O-])cc(c23)C(=O)N1c1ccccn1`, 14.1 µM (active).
As to `CCCCCCCNC(=O)C1(CC2CC(c3ccc(Cl)cc3)=NO2)CCN(C(=O)C2CCCC2)CC1` (centres undefined), the Potency was 14.1 µM (active).
For `O=C(O)c1nn(CCSc2ccccc2F)c(=O)c2ccccc12`, the “activity change, negative = inhibition” value is -22.8% (inactive).
As for `O=C(Nn1c(COc2ccccc2)nc2ccccc2c1=O)C(Cl)(Cl)Cl`, the “activity change, negative = inhibition” value was -23.8% (inactive).
As for `CCOC(=O)c1c(-c2cccc(C)c2)csc1NC(=O)c1c(-c2ccccc2)noc1C`, the Potency is 11.2 µM (active).
In the case of `C=CCNC(=O)c1onc(CSc2ccc(Cl)cc2)c1C(=O)O`, the “activity change, negative = inhibition” value is 11.2% (inactive).
`Cc1cc(Sc2nnc(N)s2)c2ccccc2n1`: the Potency was 10 µM (active).
The same measure, in the same setting: the figure for `CCn1c2ccccc2c2cc(Nc3cc(C)nc4ncnn34)ccc21` is 0.251 µM (active).
With `C/C(=N\NC(=S)NCC(C)(C)C)c1cc(F)cc(F)c1O`, the Potency was 11.2 µM (active).
Turning to `Nc1[nH]nc2nc(NCc3ccccc3)c3c(c12)CCN(Cc1ccccc1)C3`, the Potency is 15.8 µM (active).
